Screens deposited in PubChem BioAssay by National Center for Advancing Translational Sciences (NCATS).
Only some compounds are listed: those with a hit (about 19% of all), similar ones and a draw of the others.
HT1080 IDH1KD tx – qHTS for induction of synthetic lethality in tumor cells producing 2HG: qHTS for the HT-1080-IDH1KD cell line; AID 686971, 2013; Potency, µM (series often up to 46.1 µM), for inactives: at the highest dose activity, negative = toxicity, actives largely listed as cytotoxic; HT-1080 IDH1 knockdown viability, ATP luminescence, 48 h; 360,000 tested, 2% active;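 note: 0% = DMSO wells and -100% = cell-free medium wells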
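Using the IDH1-knockdown HT-1080 line run in the same batch and compound series as the NT line, viability after 48 h at 37 °C was determined by CellTiter-Glo luminescence and expressed as % activity.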
HT1080-NT tox – qHTS for induction of synthetic lethality in tumor cells producing 2HG: qHTS for the HT-1080-NT fibrosarcoma cell line; HT-1080-NT fibrosarcoma viability, CellTiter-Glo ATP luminescence, 48 h; Potency, µM (highest dose often 46.1 µM), for the others: at the top dose activity, negative = less viability, most hits filed as cytotoxic; 360,000 tested, 1.6% active; AID 686970, 2013;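 note: NT is the 2HG producing partner of a matched IDH1 knockdown line; 0% = DMSO-treated cells and -100% = media-only wells without cells; nearly all actives have a fitted effect of over 55% in size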
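750 cells/well, RPMI + 5% FBS; 2 h settle, compound pin-transfer, 48 h at 37 degrees C. CellTiter-Glo 10 min RT, luminescence. Normalized to DMSO and media-only wells.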
DT40 TDP1 no CPT – qHTS for Inhibitors of human tyrosyl-DNA phosphodiesterase 1 (TDP1): qHTS in cells in absence of CPT; DT40 Tdp1-/- hTDP1 cells, no CPT, ATP luminescence, 48 h; Potency, µM (highest dose often 46.2 µM), inactives show at the top dose activity change, negative = growth inhibition, actives largely listed as inhibitors; 420,000 tested, 15% active; AID 686978, 2013; note: nearly all actives have a fitted effect of over 55% in size
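Cells were dispensed at 400 per well, compounds added by pin tool, plates incubated ≥48 hr at 37 °C, then CellTiter-Glo added for 30 min at room temperature before luminescence reading. Line: DT40 Tdp1-/- complemented with hTDP1; camptothecin omitted.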
KB-V1 MDR tox – qHTS assay for MDR1-selective chemotherapeutics: Primary screen using the drug-selected MDR subline cells KB-V1 | KB-V1 MDR cells viability, CellTiter-Glo, 72 h | Potency, µM (series often up to 46.1 µM), actives largely listed as cytotoxic | 400,000 tested, 3.4% active | AID 1347076, 2019; note: nearly all actives have a fitted effect of over 60% in size
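KB-V1 MDR subline cells in DMEM (phenol-red free, 10% FBS) exposed to compounds in qHTS concentration series for 72 h at 37 degrees C. Viability read by CellTiter-Glo luminescence; concentration-effect curves fitted after normalization and correction.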
DT40 TDP1 CPT – qHTS for Inhibitors of human tyrosyl-DNA phosphodiesterase 1 (TDP1): qHTS in cells in presence of CPT. 420,000 tested, 12% active. Potency, µM (doses to about 46.2 µM), for inactives: top-dose activity change, negative = growth inhibition, usual class: inhibitors. chicken DT40 Tdp1-/-;hTDP1 cells + 20 nM CPT, ATP luminescence, 48 h. AID 686979, 2013; note: nearly all actives have a fitted effect of over 55% in size
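Chicken DT40 Tdp1-/- cells complemented with human TDP1, 400 cells/well, exposed to compounds plus 20 nM camptothecin for at least 48 h at 37 C; viability read as ATP content by CellTiter-Glo luminescence.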
KB-3-1 cytotox – qHTS assay for MDR1-selective chemotherapeutics: Primary screen using the parental adenocarcinoma cell KB-3-1 | KB-3-1 viability, CellTiter-Glo ATP luminescence, 72 h | Potency, µM (titrated, usually from 46.1 µM), actives largely listed as cytotoxic | 400,000 tested, 1.4% active; note: nearly all actives have a fitted effect of over 60% in size
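Cytotoxicity in the drug-sensitive parental line KB-3-1 was scored as loss of CellTiter-Glo luminescence following 72 h incubation with compound. Values come from curve fitting of normalized concentration-response data.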
An asterisk follows results filed as active; i = inactive; ? = inconclusive; . = no result shown. Calls come from the whole dose curve; as a rule, active = well fitted curve in the direction sought with a large enough effect; inconclusive = small, poorly fitted or top-dose-only effect, or another doubt; inactive = no such curve, though single readings can be large; an effect the other way counts as inactive or inconclusive. Unless noted, % is set by controls: 0 for no effect and ±100 for the full control effect; potency is the fitted concentration of half-maximal effect.

SMILES | HT1080 IDH1KD tx | HT1080-NT tox | DT40 TDP1 no CPT | KB-V1 MDR tox | DT40 TDP1 CPT | KB-3-1 cytotox
O=C(Nc1cccs1)Nc1ccc(F)cc1F | 2% | 9% | 15µM* | i | 23µM* | i
c1ccc(CCc2nc(-c3ccccc3)no2)cc1 | -3% | -5% | -10% | i | -4% | i
CCC(=O)N(CC(=O)Nc1sc(C)c(C)c1C(N)=O)Cc1ccc(F)cc1 | 8% | 6% | 15µM* | ? | 21µM* | i
Nc1c(C(=O)OCC(=O)Nc2cccc([N+](=O)[O-])c2)[nH]c(=O)[nH]c1=O | 22% | 8% | -15% | i | 0% | i
O=S(=O)(N1CCOCC1)N1CCN(c2ccc(F)cc2)CC1 | 9% | -6% | 4% | i | -24% | i
CCCCn1c(=O)n(C)c(=O)c2c(C(F)(F)F)cc(-c3ccncc3)nc21 | -6% | -1% | 11µM* | ? | 18µM* | i
Cc1onc(-c2ccccc2)c1C(=O)OCC(=O)Nc1ccccc1Cl | -5% | -9% | 18µM* | ? | ? | i
CC1(c2nc3ccccc3[nH]2)CCC(=O)N1Cc1cccs1 (configuration not stated) | 17% | 15% | 16% | i | 6% | i
COc1cc(OC)cc(C(=O)NCc2cccnc2)c1 | 0% | 6% | -6% | ? | 27% | i
Cc1cccc(CCNc2ncnc3onc(-c4ccc(Cl)cc4)c23)c1 | . | . | 18µM* | 21µM* | ? | i
Cc1ccc(S(=O)(=O)NCC(c2ccco2)N2CCc3ccccc32)cc1 (configuration not stated) | -4% | -10% | ? | ? | ? | i
Cc1ccc(NC(=S)N(CCN(C)C)C(C)c2ccco2)cc1Cl (configuration not stated) | -5% | 20% | ? | i | ? | i
COc1ccc(C(=O)N=c2nc(-c3ccccc3)n(-c3ccccc3)s2)cc1 | . | . | ? | i | 13µM* | i
COc1ccc(N2CCN(Cc3csc(C)c3-c3ccc(C)cc3)CC2)cc1 | -30% | ? | ? | i | ? | i
CCCn1c(=O)c2c(C(F)(F)F)cc(-c3ccco3)nc2n(CCC)c1=O | -4% | 3% | -11% | i | -32% | i
O=C(c1cc2sccc2n1Cc1ccccc1)N1CCCc2ccccc21 | -17% | -9% | ? | i | ? | i
COc1cc(/C=N/OCC(=O)Nc2cc(C)cc(C)c2)ccc1OCc1ccc(Cl)cc1 | -4% | 9% | 13µM* | 21µM* | ? | ?
CC1(C)CC(=O)C2=C(C1)OC(N)=C(C#N)C21C(=O)N2CCCc3cccc1c32 (configuration not stated) | 0% | 12% | -10% | i | -11% | i
Cn1c(=O)c2cc(NC(=O)Nc3cccnc3)ccc2n1Cc1cccc(C(F)(F)F)c1 | 4% | 5% | ? | i | ? | i
C[C@@H]1CN([C@@H](C)CO)C(=O)c2cc(Br)cnc2O[C@H]1CN(C)S(=O)(=O)c1cccs1 | 8% | -1% | ? | i | ? | i
CCOC(=O)c1sc(-c2ccc(Cl)cc2)nc1O | 22% | 19% | 1% | i | 19% | i
CCOc1ccccc1NC(=O)C(=O)c1cc(C)n(-c2ccc(F)cc2)c1C | . | . | -26% | i | ? | i
CSc1ccc(CCNC(=O)CN2C(=O)c3cccnc3Oc3ccc(C)cc32)cc1 | -18% | -13% | 29µM* | i | ? | i
COCCCNC(=O)C[C@@H]1C[C@@]2(C(=O)OC)CCCCC=C2N(Cc2ccc(Cl)cc2Cl)C1=O | -13% | -12% | 16µM* | i | ? | i
CCn1nc(C)c(NS(=O)(=O)c2ccc(C)cc2)c1C | -4% | -24% | ? | 16µM* | ? | ?
SMILES | HT1080 IDH1KD tx | HT1080-NT tox | DT40 TDP1 no CPT | KB-V1 MDR tox | DT40 TDP1 CPT | KB-3-1 cytotox
Cn1ccc2c(-c3ccc4c(c3)OCCO4)cc3c(c21)C1CCC3C1 (configuration not stated) | -9% | -1% | ? | i | ? | i
Cc1cc(C)cc(NC(=O)C2CCCN(c3nc(C)cc(C)n3)C2)c1 (configuration not stated) | -5% | 1% | -13% | i | -2% | i
CCOc1ccc(CN(C(=O)c2oc3ccccc3c2C)C2CCS(=O)(=O)C2)cc1 (configuration not stated) | ? | -7% | -21% | 9.2µM* | -18% | i
CC1(C)CC2CC(C)(CN2C(=S)NC(=O)c2ccccc2Cl)C1 (configuration not stated) | -14% | -3% | 18µM* | ? | ? | i
CCCCC(=O)Nc1nc(C)c(-c2csc(Nc3ccccc3OC)n2)s1 | -4% | -1% | ? | i | 23µM* | ?
Cc1nc(-c2ccc(Cl)cc2)sc1CCNC(=O)C(=O)Nc1ccc2c(c1)OCCO2 | . | . | ? | i | ? | i
COC(=O)Cn1c(=O)c2c(nc(Br)n2Cc2ccccc2Cl)n(C)c1=O | -5% | -7% | ? | i | ? | i
CNc1ccc(C(=O)OCC(=O)NCc2ccc3c(c2)OCO3)cc1[N+](=O)[O-] | 0% | -2% | ? | i | 2% | i
CCCS(=O)(=O)N1CCN=C1SCc1cccnc1 | 18% | ? | -22% | i | -11% | i
CCN1CCc2c(OCC(=O)N3CCCc4ccccc43)cccc2C1=O | 0% | 1% | -29% | ? | -22% | i
N#Cc1cc(-c2ccccc2)nc(NN)n1 | -12% | -18% | ? | ? | ? | i
CCOc1cc(/C=N/NC(=O)CNc2ccc(C)cc2)ccc1OC(=O)c1ccccc1 | -3% | -9% | ? | i | 29µM* | i
CC1C=CCC2C(=O)N(c3cccc(C(=O)N4CCN(c5ccc(F)cc5)CC4)c3)C(=O)C12 (configuration not stated) | -3% | 5% | -23% | 18µM* | ? | i
COc1ccc(-c2cc(C(F)(F)F)nc(-n3cc(Cl)cn3)n2)cc1 | 3% | ? | ? | 23µM* | 15µM* | i
